# From PubChem BioAssay
# GPR151 activ: activators of human GPR151, primary screen, cell-based, PathHunter beta-arrestin, luminescence. G-protein coupled receptor 151 (Homo sapiens), Q8TDV0. PathHunter beta-arrestin GPR151 cells. activation, % at 11.2 µM. 1% of 650,000 active; in the data active = activation above about 4.9%;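 note: 0% = median of compound wells and 100% = cells with positive control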
# Target sequence (Q8TDV0 whole entry, looked up): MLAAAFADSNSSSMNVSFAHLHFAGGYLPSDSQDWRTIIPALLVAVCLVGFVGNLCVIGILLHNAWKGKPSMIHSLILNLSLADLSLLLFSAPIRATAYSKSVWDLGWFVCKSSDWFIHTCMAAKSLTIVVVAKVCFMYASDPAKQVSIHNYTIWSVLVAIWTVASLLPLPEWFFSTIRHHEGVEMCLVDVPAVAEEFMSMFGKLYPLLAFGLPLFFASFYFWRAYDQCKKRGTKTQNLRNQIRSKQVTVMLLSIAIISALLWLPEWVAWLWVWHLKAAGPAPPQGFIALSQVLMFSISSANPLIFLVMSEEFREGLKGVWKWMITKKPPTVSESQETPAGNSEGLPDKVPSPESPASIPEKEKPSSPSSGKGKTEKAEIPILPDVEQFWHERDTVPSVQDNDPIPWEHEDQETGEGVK
# TEAD-YAP block: TEAD-YAP interaction inhibition, primary screen, TEAD-YAP interaction inhibitor project, luminescence, HEK-TIYL cells; TEAD-Gal4/YAP UAS-luciferase luminescence; inhibition, % at 9.12 µM; 1.4% of 640,000 active; in the data active = inhibition above about 32%;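 note: 0% = median of test compound wells and 100% = reference inhibitor wells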
# FBW7 activator: FBW7 E3 ligase activators, primary screen, biochemical, AlphaScreen, human; normalized activity (activation), % at 26.1 µM; F-box/WD repeat-containing protein 7 (Homo sapiens), Q969H0; 0.13% of 650,000 active; AlphaScreen FBW7–phospho-cyclin E peptide binding, activator screen; AID 1259310, 2017; in the data active = normalized activity above about 1.9%;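 note: purified mutant Fbw7 with reduced substrate affinity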
# MITF inh: MITF inhibitors, primary screen, biochemical, AlphaScreen, human; AlphaScreen MITF homodimerization, bead proximity signal; Microphthalmia-associated transcription factor (Homo sapiens), O75030; inhibition, % at 2.6 µM; 0.91% of 650,000 active; in the data active = inhibition above about 50%;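 note: 0% = vehicle wells with protein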
# Numbers without * were called inactive. Only some compounds are listed: those with a hit (about 3.4% of all), similar ones and a draw of the others.
SMILES,GPR151 activ,TEAD-YAP block,FBW7 activator,MITF inh
Cc1ccccc1OCCCC(=O)Nc1nnc(C(C)C)s1,2,6,0,-14
CC(=O)c1cccc(Nc2c(-c3ccccc3)c(=O)c2=O)c1,2,-26,0,-6
COC(=O)C1=C(C)NC(=O)NC1c1cc(OC)c(OC)cc1Cl (configuration not stated),2,2,0,10
COc1ccc(-n2ncc3c(Nc4ccc(C)cc4C)ncnc32)cc1,-1,-30,0,6
Cc1ccc(-c2nc(-c3ccccn3)no2)cc1,-11,95*,0,4
O=C(Nc1ccc(Cl)c(S(=O)(=O)Nc2ccc(Cl)cc2)c1)c1cc(Br)cc(Br)c1O,-1,1,0,-15
COc1ccccc1/C=C/C=N\NC(=O)CCn1cnc2ccccc21,0,53*,0,-13
Oc1cccc(-c2nc(Nc3ccc4[nH]ncc4c3)c3ccccc3n2)c1,-1,-7,0,1
COC(=O)c1cc(NS(=O)(=O)c2ccc3[nH]c(=O)c(=O)[nH]c3c2)cc(C(=O)OC)c1,0,9,0,-7
CCOC(=O)c1[nH]c(C)c(C(=O)Nc2ccccc2OCC)c1C,0,58*,0,-9
CN(C)S(=O)(=O)c1cccc(NC(=S)Nc2ccccc2C#N)c1,1,87*,0,-3
CC(=O)Nc1ccc(Nc2nc(-c3ccc(C(N)=O)cc3)nc3c2ncn3-c2ccsc2)cc1,-2,39*,0,-6
Cc1cc(I)ccc1NC(=O)CSCC(=O)Nc1ccccc1,-1,10,0,-12
CCCNc1nc(N2CCN(c3ccccn3)CC2)nc2c1ncn2-c1ccccc1,-1,40*,0,0
CN1C(=O)C(=Cc2ccc(OCc3cccc(C(=O)O)c3)cc2)C(=O)N(C)C1=O,-9,43*,0,0
O=C1CCCN1CCn1cnc2c(Nc3ccc(N4CCOCC4)cc3)nc(Nc3ccc(N4CCOCC4)cc3)nc21,3,-3,0,21
Cc1cc(C)cc(NCc2ccccn2)c1,0,7,0,17
NS(=O)(=O)c1ccc(Nc2nccc(-c3cccc(Cl)c3Cl)n2)cc1,1,-6,24*,14
COc1cccc(-c2nnc(SCC(=O)Nc3cc(Cl)ccc3OC)n2-n2cccc2)c1,1,52*,0,6
O=C(Nc1cc([N+](=O)[O-])ccc1F)c1cccc(F)c1,2,34*,0,12
CCc1ccc(NC(=O)CCS(=O)(=O)c2ccc(OC)cc2)cc1,1,0,0,11
Cc1ccccc1/C=N/Nc1ccc(S(N)(=O)=O)cc1[N+](=O)[O-],1,-13,2.0*,14
CCCN1CCC(N2C[C@H](NCc3cccc(C)c3)C[C@H]2C(=O)NCC)CC1,1,-6,0,7
CC(Sc1nnc(-c2ccc3c(c2)OCO3)o1)C(N)=O (configuration not stated),-7,37*,0,4
CCCCC(CC)C(=O)Nc1ncc([N+](=O)[O-])s1 (configuration not stated),0,44*,0,10
SMILES,GPR151 activ,TEAD-YAP block,FBW7 activator,MITF inh
O=C(Nc1ccc2c(c1)CN(C(=O)c1csnn1)CC2)c1ccc(C(F)(F)F)cc1,-1,33*,0,-3
COc1ccc(S(=O)(=O)Nc2ccc3c(c2)CCCN3C(C)=O)c(OC)c1,1,7,0,12
CCOC(=O)C1=C(N)n2c(s/c(=C\c3ccc(OC)c(OC)c3)c2=O)=C(C#N)C1c1ccc(OC)c(OC)c1 (configuration not stated),-2,59*,1,9
COc1cccc(C(=O)Nc2ccc(N3CCN(C(=O)C(C)C)CC3)cc2)c1,1,46*,0,-7
CCOCCOC(=O)c1[nH]c2c(c1C)C(=O)CC(c1cc(OC)ccc1OC)C2 (configuration not stated),-1,45*,0,5
OCCNCCCOc1ccc(Cl)cc1Cl,0,-3,0,24
Cc1cc2ncn(CCC(=O)NC3CCCC3)c2cc1C,0,-1,0,-3
O=C(Nc1ccc(F)cc1)N1CCN(Cc2nc3ccccc3n2Cc2ccccc2)CC1,-1,-25,0,3
O=C(/C=C/Nc1ccc(F)cc1F)c1ccccc1,-2,84*,0,-23
Cc1ccc(NC(=O)C(Cc2ccccc2)N2C(=O)c3ccccc3C2=O)cc1Cl (configuration not stated),-1,-4,0,-13
CC(C)n1cnc2c(NCc3nc4ccccc4[nH]3)nc(Nc3ccccn3)nc21,1,85*,1,0
CSc1ccc(NC(=O)N[C@H]2C[C@H]3C(=O)N[C@@H](COCc4ccccc4)C(=O)N3C2)cc1,-1,-1,0,10
COc1ccc(NC(=O)CN2CCC(n3nnc4cc(F)ccc43)CC2)cc1,0,5,0,-1
CC(=O)C1=C(c2ccccc2)S/C(=C2/C(=S)C(C)(C)Nc3ccc(C)cc32)S1,0,7,0,57*
Cc1ccc(C(=O)C2C(c3cccs3)C(C#N)(C#N)C3C=Cc4ccccc4N23)cc1 (configuration not stated),1,43*,0,-17
COc1ccccc1-n1c(SCC(=O)Nc2ccc(F)cc2)nnc1-c1ccncc1,1,5,0,-9
Cc1ccc(C)c(N2CCN(C(=O)c3ccc(S(=O)(=O)c4ccc(F)cc4)c([N+](=O)[O-])c3)CC2)c1,0,44*,0,15
Oc1ccc(Cl)cc1/C=N/Nc1nnc2c(n1)[nH]c1ccccc12,1,-9,0,3
CC(=O)Nc1nc(-c2ccc(C)cc2C)cs1,-1,-15,0,4
COc1ccc2nc(Cl)c(C3CC(c4ccc(Cl)cc4)=NN3C(=O)CCCC(=O)O)cc2c1 (configuration not stated),0,-3,0,7
O=S(=O)(c1cc(Br)ccc1Br)N1CCN(Cc2ccccc2)CC1,-2,4,0,8
O=C(Nc1cccc(O)c1)c1ccc([N+](=O)[O-])cc1Cl,-1,73*,0,-8
